# Experimental data: PubChem BioAssay (Tox21)
# The source made the active and inactive calls. The call rests on the fitted dose curve.
# Target: Acetylcholinesterase (Homo sapiens) (UniProt P22303)
# Experiment: Acetylcholinesterase (AChE) small molecule antagonists: enzyme-based qHTS assay with human liver microsomes (AID 1347399); further: nearly all actives have a fitted effect of over 60% in size
# Conditions: Potency: qHTS inhibition; outcome: qHTS inhibition; series mostly up to 115 µM; activity change, negative = inhibition: at the top concentration
# In short: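 Recombinant human AChE (50 mU/mL in the enzyme mix) and human liver microsomes (0.25 mg/mL final) were preincubated with compound and NADPH (0.25 mg/mL final) for 30 min at 37 C. Acetylthiocholine/DTNB was then added; thiocholine was read colorimetrically after 10 min at room temperature.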
# On the % scale 0 is the no-effect control and ±100 the full control effect.
# Sequence of Acetylcholinesterase (Homo sapiens) (P22303 whole entry, looked up): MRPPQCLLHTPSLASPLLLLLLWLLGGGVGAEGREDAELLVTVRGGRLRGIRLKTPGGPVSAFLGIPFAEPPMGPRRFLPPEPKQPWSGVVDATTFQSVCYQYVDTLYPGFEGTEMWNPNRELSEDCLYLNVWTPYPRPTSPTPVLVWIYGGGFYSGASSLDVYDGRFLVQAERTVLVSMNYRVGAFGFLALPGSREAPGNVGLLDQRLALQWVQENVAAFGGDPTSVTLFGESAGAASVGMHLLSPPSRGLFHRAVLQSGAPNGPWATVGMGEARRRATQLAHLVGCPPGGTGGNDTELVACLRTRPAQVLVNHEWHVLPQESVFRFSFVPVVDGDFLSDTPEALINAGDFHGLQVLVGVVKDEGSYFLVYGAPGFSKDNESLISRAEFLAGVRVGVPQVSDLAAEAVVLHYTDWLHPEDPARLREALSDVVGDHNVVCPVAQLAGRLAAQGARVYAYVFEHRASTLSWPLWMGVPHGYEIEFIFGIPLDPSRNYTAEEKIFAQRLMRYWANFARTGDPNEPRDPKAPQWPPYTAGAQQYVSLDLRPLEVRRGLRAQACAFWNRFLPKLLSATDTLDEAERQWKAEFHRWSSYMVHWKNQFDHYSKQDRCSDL
Compound,"activity change, negative = inhibition",Potency
CCCCC(CC)COC(=O)COc1cc(Cl)c(Cl)cc1Cl (centres undefined),0.0568% (inactive),
COc1cccc(CCc2ccccc2OCC(CN(C)C)OC(=O)CCC(=O)O)c1 (centres undefined),-0.965% [at 53 µM] (inactive),
CCCCCCCCCCC=CC1CC(=O)OC1=O (centres undefined),,inactive
O=C(O)[C@@H](O)[C@H](O)[C@H](O)[C@@H](O)C(=O)O,33.8% [at 53 µM] (inactive),
CN1CCN(C(c2ccccc2)c2ccccc2)CC1,-1.93% [at 53 µM] (inactive),
Cc1cccc(NC(=S)N(C)C)c1,-1.53% (inactive),
CN1CCN(C2Cc3ccccc3Sc3ccc(Cl)cc32)CC1 (centres undefined),1.51% [at 53 µM] (inactive),
CC/C=C(\C)C=O,-0.0875% (inactive),
CC(=O)NCCCS(=O)(=O)O,0.0746% [at 53 µM] (inactive),
Cc1cc2cc3c(C)cc(=O)oc3c(C)c2o1,-2.52% [at 53 µM] (inactive),
O=C(O)c1ccccc1-n1cc(C(=O)O)c(=O)c2cc(Nc3c(F)cc(F)cc3Cl)c(Cl)cc21,-1.32% (inactive),
CCc1cccc(CC)c1,-0.162% (inactive),
O=Cc1ccc(C(=O)O)cc1,-1.46% (inactive),
Cc1ccccc1C(=O)N1CC/C(=N\OS(=O)(=O)O)c2ccc(Cl)cc21,-1.17% [at 53 µM] (inactive),
CN1CC(=O)NC1=N,0.443% [at 53 µM] (inactive),
Nc1ccc(Oc2ccc(Cl)cc2)cc1,2.74% (inactive),
O=C(O)P(=O)(O)O,1.46% [at 53 µM] (inactive),
CCN(CC)S(=O)(=O)c1ccc(C(=O)O)cc1,1.51% [at 53 µM] (inactive),
NC(CSCC(=O)O)C(=O)O (centres undefined),1.01% [at 53 µM] (inactive),
CC(C)N(C)C,-0.324% (inactive),
CCCCCCCCCCCCCC(=O)OCC,0.0904% (inactive),
CCO[Si](C)(CCCOCC1CO1)OCC (centres undefined),-1.64% (inactive),
CC(=O)O[C@]1(C(C)=O)CC[C@H]2[C@@H]3C=C(Cl)C4=CC(=O)CC[C@]4(C)[C@H]3CC[C@@]21C,,inactive
Cc1ncc(COP(=O)(O)O)c(C=O)c1O,2.18% [at 53 µM] (inactive),
